Experimental findings from paper PMC13541613, “GHT-SELEX demonstrates unexpectedly high intrinsic sequence specificity and complex DNA binding of many human transcription factors” are described below.

What all share (experiment): HT-SELEX; 20 mM HEPES pH 7, 140 mM KCl, 5 mM NaCl, 1 mM K2HPO4, 2 mM MgSO4, 100 uM EGTA, ZnSO4, 0.1% Tween20; room temperature, 1 h; high values mean tight binding
Holding throughout (conditions): protein: ivt; tags: eGFP (N-terminal); dsDNA, one strand shown

The target in test [1] is ZNF721 full-length (Homo sapiens, UniProt Q8TF20-2 1-923). The method in brief: (§1)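 A tagged transcription factor, either full-length or its DNA-binding-domain fragment, was made in HEK293 lysate or cell-free extract, immobilised on beads and incubated with a randomized 40-base DNA library for 1 h at room temperature in HEPES/KCl low-stringency buffer containing Tween20. Washed beads were heat-eluted, and the bound DNA was PCR-amplified over successive cycles and Illumina-sequenced at ~3 million 60 bp reads per sample. The binding signal is the relative k-mer count in selected reads, where a higher value means tighter binding.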

In test [2] the target is ZNF721 DBD1 (Homo sapiens, UniProt Q8TF20-2 29-461). The method in brief: as §1
Test [3] deals with ZNF721 DBD2 (Homo sapiens, UniProt Q8TF20-2 395-923). The method in brief: as §1
Chain of ZNF721 DBD2 (Q8TF20 383-911): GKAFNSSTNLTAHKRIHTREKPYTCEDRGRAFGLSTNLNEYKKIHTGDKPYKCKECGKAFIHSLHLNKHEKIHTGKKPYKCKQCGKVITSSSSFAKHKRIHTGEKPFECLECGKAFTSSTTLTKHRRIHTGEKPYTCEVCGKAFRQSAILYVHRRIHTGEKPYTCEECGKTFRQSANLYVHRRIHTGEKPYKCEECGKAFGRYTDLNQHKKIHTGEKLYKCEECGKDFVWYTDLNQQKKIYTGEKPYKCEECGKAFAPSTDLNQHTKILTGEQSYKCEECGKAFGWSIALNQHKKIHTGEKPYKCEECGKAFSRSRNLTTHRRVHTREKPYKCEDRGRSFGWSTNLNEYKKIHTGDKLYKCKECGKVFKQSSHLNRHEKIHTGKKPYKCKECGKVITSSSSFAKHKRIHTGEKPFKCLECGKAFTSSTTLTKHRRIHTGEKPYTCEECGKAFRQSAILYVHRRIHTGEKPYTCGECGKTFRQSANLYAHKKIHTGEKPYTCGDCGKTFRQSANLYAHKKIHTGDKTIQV

Chain of ZNF721 full-length (Q8TF20 other isoform, or with tags, fused parts or gaps): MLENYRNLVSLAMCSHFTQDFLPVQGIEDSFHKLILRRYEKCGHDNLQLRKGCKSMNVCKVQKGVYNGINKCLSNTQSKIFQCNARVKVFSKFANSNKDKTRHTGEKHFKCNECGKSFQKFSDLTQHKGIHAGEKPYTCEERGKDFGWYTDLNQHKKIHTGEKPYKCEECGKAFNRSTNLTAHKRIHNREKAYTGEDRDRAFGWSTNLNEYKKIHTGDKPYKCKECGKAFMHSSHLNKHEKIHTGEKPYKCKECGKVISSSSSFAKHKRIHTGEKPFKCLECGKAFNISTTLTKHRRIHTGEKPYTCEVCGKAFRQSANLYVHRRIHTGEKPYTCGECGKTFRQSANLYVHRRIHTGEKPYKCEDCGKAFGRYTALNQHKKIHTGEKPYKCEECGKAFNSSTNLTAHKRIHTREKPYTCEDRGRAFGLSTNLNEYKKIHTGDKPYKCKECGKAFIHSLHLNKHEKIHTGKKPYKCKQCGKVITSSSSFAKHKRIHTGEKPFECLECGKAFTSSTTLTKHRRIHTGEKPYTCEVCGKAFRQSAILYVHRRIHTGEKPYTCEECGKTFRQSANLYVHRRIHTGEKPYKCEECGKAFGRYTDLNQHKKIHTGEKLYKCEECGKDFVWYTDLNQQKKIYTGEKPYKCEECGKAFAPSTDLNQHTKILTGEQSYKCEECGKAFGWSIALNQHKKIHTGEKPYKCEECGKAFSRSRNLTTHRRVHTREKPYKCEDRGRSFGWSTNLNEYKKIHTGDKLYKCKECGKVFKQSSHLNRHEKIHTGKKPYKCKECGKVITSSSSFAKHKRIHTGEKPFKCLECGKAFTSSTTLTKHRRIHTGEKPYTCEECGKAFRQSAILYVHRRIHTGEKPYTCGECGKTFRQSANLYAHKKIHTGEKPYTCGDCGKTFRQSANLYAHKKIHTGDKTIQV
Chain of ZNF721 DBD1 (Q8TF20 17-449): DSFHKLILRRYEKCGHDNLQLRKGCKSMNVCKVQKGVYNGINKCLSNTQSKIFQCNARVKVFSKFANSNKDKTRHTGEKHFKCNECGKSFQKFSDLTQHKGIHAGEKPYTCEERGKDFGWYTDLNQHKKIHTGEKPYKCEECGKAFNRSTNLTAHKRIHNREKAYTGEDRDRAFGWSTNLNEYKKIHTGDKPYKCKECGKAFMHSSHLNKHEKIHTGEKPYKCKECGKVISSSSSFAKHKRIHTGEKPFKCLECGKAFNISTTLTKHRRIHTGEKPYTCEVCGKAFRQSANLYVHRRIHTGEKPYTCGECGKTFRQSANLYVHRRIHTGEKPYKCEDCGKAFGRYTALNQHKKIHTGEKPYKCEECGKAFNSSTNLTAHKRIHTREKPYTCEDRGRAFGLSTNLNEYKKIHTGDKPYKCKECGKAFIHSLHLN

As for CCCCTCCCGC, the binding signal in test [1] stood at 0.137 relative 10-mer count; in test [2] it was 0.00665 relative 10-mer count; in test [3] it was 0.00635 relative 10-mer count.
Taken in the same sequence, the figures for CCCACCACCG were 0.12 relative 10-mer count, 0.00514 relative 10-mer count and 0.00503 relative 10-mer count.
Taken in the same sequence, the figures for CCTCCGCCCC were 0.161 relative 10-mer count, 0.00789 relative 10-mer count and 0.003 relative 10-mer count.
Consider CTCCCCCCGC, for which the binding signal was determined as 0.114 relative 10-mer count in test [1], 0.00468 relative 10-mer count in test [2] and 0.00144 relative 10-mer count in test [3].
Taken in the same sequence, the figures for CCTCCCCCCA were 0.18 relative 10-mer count, 0.00761 relative 10-mer count and 0.0036 relative 10-mer count.
Taken in the same sequence, the figures for CGCCCACCAC were 0.138 relative 10-mer count, 0.00569 relative 10-mer count and 0.00384 relative 10-mer count.
The corresponding values for CCGCCCACCC are 0.268 relative 10-mer count, 0.0089 relative 10-mer count and 0.0018 relative 10-mer count.
As for CCCACCCCGC, the binding signal was found to be 0.212 relative 10-mer count in test [1], 0.0094 relative 10-mer count in test [2] and 0.00336 relative 10-mer count in test [3].
Taken in the same sequence, the figures for GCCACCCCCA were 0.107 relative 10-mer count, 0.00326 relative 10-mer count and 0.00216 relative 10-mer count.
The corresponding values for CCCTCCACCA are 0.109 relative 10-mer count, 0.00436 relative 10-mer count and 0.00659 relative 10-mer count.
Take AAAAACAGTA: the binding signal in test [1] was determined as 0.176 relative 10-mer count; in test [2], 0.00119 relative 10-mer count; in test [3], 0.212 relative 10-mer count.
The corresponding values for CTTCATACTC are 0.167 relative 10-mer count, 0.271 relative 10-mer count and 0.00132 relative 10-mer count.
Taken in the same sequence, the figures for CCCCGCCGCC were 0.175 relative 10-mer count, 0.00541 relative 10-mer count and 0.0012 relative 10-mer count.
For AAAAAGCAGT, the binding signal in test [1] came out at 0.497 relative 10-mer count; in test [2] it was 0.0214 relative 10-mer count; in test [3], 0.383 relative 10-mer count.
The corresponding values for CGAAAAAACA are 0.153 relative 10-mer count, 0.0022 relative 10-mer count and 0.161 relative 10-mer count.
Take CACGCCCCAC: the binding signal in test [1] came out at 0.11 relative 10-mer count; in test [2], 0.00326 relative 10-mer count; in test [3], 0.00455 relative 10-mer count.
The corresponding values for CCCACCTACC are 0.111 relative 10-mer count, 0.00573 relative 10-mer count and 0.00659 relative 10-mer count.
The corresponding values for AAAAAAGCGG are 0.11 relative 10-mer count, 0.0255 relative 10-mer count and 0.0279 relative 10-mer count.
Take CACACCACCC: the binding signal stood at 0.142 relative 10-mer count in test [1], 0.00573 relative 10-mer count in test [2] and 0.00527 relative 10-mer count in test [3].
Taken in the same sequence, the figures for AAGCTATCCC were 0.172 relative 10-mer count, 0.105 relative 10-mer count and 0.0012 relative 10-mer count.
The corresponding values for ACCTCCCACC are 0.113 relative 10-mer count, 0.00578 relative 10-mer count and 0.00348 relative 10-mer count.
Taken in the same sequence, the figures for CCCTCCCGCC were 0.161 relative 10-mer count, 0.00716 relative 10-mer count and 0.00503 relative 10-mer count.
Take CTCCCGCCCC: the binding signal is 0.136 relative 10-mer count in test [1], 0.00596 relative 10-mer count in test [2] and 0.00192 relative 10-mer count in test [3].
The corresponding values for GCTTCATACA are 0.231 relative 10-mer count, 0.318 relative 10-mer count and 0.0018 relative 10-mer count.
Taken in the same sequence, the figures for CCCGACCCCC were 0.178 relative 10-mer count, 0.00628 relative 10-mer count and 0.00144 relative 10-mer count.
Take AGCATACCCC: the binding signal stood at 0.144 relative 10-mer count in test [1], 0.0115 relative 10-mer count in test [2] and 0.146 relative 10-mer count in test [3].
The corresponding values for CCCCCGCCCC are 0.312 relative 10-mer count, 0.0117 relative 10-mer count and 0.00372 relative 10-mer count.
As to CACGCCACCC, the binding signal in test [1] amounted to 0.103 relative 10-mer count; in test [2], 0.00344 relative 10-mer count; in test [3], 0.00587 relative 10-mer count.
Taken in the same sequence, the figures for AAAGCTATCC were 0.165 relative 10-mer count, 0.0786 relative 10-mer count and 0.00156 relative 10-mer count.
Turning to CCACACACCC, the binding signal was 0.105 relative 10-mer count in test [1], 0.00321 relative 10-mer count in test [2] and 0.00312 relative 10-mer count in test [3].
Taken in the same sequence, the figures for AAAAAAGCGT were 0.276 relative 10-mer count, 0.0607 relative 10-mer count and 0.0512 relative 10-mer count.
For the sequence CTCCCCCCTC, the values for the binding signal in test [1], in test [2] and in test [3] were 0.108 relative 10-mer count, 0.00605 relative 10-mer count and 0.00336 relative 10-mer count, respectively.
The corresponding values for CCCACGCCCC are 0.233 relative 10-mer count, 0.00729 relative 10-mer count and 0.00384 relative 10-mer count.
CCGCCCCTCC: the binding signal in test [1] was determined as 0.151 relative 10-mer count; in test [2], 0.00624 relative 10-mer count; in test [3] it was 0.00312 relative 10-mer count.
Taken in the same sequence, the figures for CCCCACCACC were 0.447 relative 10-mer count, 0.0213 relative 10-mer count and 0.00767 relative 10-mer count.
The corresponding values for CCAACCCACC are 0.171 relative 10-mer count, 0.00642 relative 10-mer count and 0.00395 relative 10-mer count.
With CGCACCACCC, the binding signal in test [1] turned out to be 0.108 relative 10-mer count; in test [2], 0.00381 relative 10-mer count; in test [3], 0.00695 relative 10-mer count.
